Source: PubChem (National Center for Advancing Translational Sciences (NCATS))
NS1 inh – inhibitors of influenza NS1 protein function | Potency, µM (series often up to 46.1 µM), without a hit: at the highest dose activity, positive = more growth | 270,000 tested, 0.4% active; calls by dose curve; further: actives are rising curves; nearly all actives have a fitted effect of over 50% in size
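Read-out: OD600 growth recovery of NS1-expressing budding yeast. Cells grown overnight at 30C in -URA glucose medium, washed, resuspended and diluted 1:100 in 2% galactose assay medium, pH 6.0. Same strain lacking NS1 served as positive control.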
LmPK inhibitor – LmPK (Leishmania mexicana) enzyme inhibition; purified LmPK, Kinase-Glo ATP luminescence, 1 h; Potency, µM (series often up to 57.5 µM), for the others: at the highest dose activity change, negative = inhibition, hits mostly inhibitors; 290,000 tested, 0.37% active; further: on the % scale 0 is the no-effect control and ±100 the full control effect
Target sequence (Q27686 whole entry, looked up): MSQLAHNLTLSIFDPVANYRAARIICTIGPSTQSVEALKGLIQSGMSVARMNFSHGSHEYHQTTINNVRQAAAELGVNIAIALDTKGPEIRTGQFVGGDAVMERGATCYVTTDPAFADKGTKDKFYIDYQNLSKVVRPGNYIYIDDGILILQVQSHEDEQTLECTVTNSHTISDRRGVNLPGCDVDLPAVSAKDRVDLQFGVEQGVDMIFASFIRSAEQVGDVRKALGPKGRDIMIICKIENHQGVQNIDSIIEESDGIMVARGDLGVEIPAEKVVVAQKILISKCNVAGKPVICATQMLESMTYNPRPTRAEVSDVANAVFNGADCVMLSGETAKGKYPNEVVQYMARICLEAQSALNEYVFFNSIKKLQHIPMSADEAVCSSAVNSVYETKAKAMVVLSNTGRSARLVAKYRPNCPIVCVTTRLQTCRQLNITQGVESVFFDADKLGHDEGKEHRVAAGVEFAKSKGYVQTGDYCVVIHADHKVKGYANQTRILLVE
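Pyruvate kinase activity monitored as ATP production (luciferase luminescence). Conditions: 0.1 nM enzyme, 0.5 mM PEP, 0.1 mM ADP, 1 h, RT; normalized against uninhibited and no-enzyme wells.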
SARS PLpro yeast – blocks SARS-CoV papain-like protease in a yeast assay; S. cerevisiae expressing SARS-CoV PLpro, growth rescue; Potency, µM (top dose mostly 32.9 µM), inactives show at the highest dose activity, positive = growth rescue, actives largely listed as activators; 330,000 tested, 0.19% active; AID 485353; calls by dose curve; further: 0% is about no effect; nearly all actives have a fitted effect of over 55% in size
Tb PYK inh – inhibitors of Trypanosoma brucei pyruvate kinase; TbPYK enzyme, Kinase-Glo Plus ATP luminescence, 45 min; Potency, µM (highest dose often 76.8 µM), without a hit: at the highest dose activity, negative = inhibition, hits mostly inhibitors; 410,000 tested, 0.12% active; further: on the % scale 0 is the no-effect control and ±100 the full control effect; nearly all actives have a fitted effect of over 50% in size
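Luminescence from Kinase-Glo Plus, added after a 45-minute room-temperature reaction, served as the end-point read-out. The enzyme and substrate were preincubated with compound before ADP (130 uM final) initiated turnover. Concentration-effect curves came from normalized qHTS data.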
Sm TGR block – S. mansoni TGR enzyme inhibition; 360,000 tested, 3% active; purified TGR, DTNB reduction, TNB absorbance 405 nm; Potency, µM (series often up to 114 µM), inactives show top-dose activity change, negative = inhibition, most hits filed as inhibitors; Q962Y6; further: on the % scale 0 is the no-effect control and ±100 the full control effect; nearly all actives have a fitted effect of over 60% in size
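TGR 20 nM + NADPH 100 uM (dispensed conc.), cpd preinc 15 min RT; start with NADPH (500 uM addition) then DTNB (15 mM addition). Kinetic TNB absorbance, 405 nm filter. Four-parameter Hill fit across titration.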
RE007 growth inh – less growth of the S. pombe RE007 Vpr strain. S. pombe RE007 Vpr strain, BacTiter-Glo ATP luminescence, 24 h. Potency, µM (highest dose often 92.2 µM), for the others: top-dose activity change, negative = less growth, usual class: inhibitors. 360,000 tested, 0.21% active. AID 651644; active means well fitted falling curve with a large enough effect; inconclusive means small, poorly fitted or top-dose-only effect; inactive means no such curve, though single readings can be large or run the other way; further: on the % scale 0 is the no-effect control and ±100 the full control effect; nearly all actives have a fitted effect of over 50% in size
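Fission yeast strain RE007, carrying one chromosomally integrated HIV-1 vpr copy, was seeded at OD 0.01 in PMG+AL medium with 23 nL pinned compound. After 24 h at 30 °C and 99% humidity, viability was read by BacTiter-Glo luminescence.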
The depositor's hits bear a star. The list is not random: actives were taken first. Their share in the collection is about 3.3%. Unless noted, the call rests on the fitted dose curve; in most records, active means well fitted curve in the direction sought with a large enough effect; inconclusive means small, poorly fitted or top-dose-only effect, or another doubt; inactive means no such curve, though single readings can be large; an effect the other way counts as inactive or inconclusive. Potency means the concentration at half of the fitted maximal effect.

CCOc1ccc(NC(=O)CSc2cn(CC(=O)N3CCOCC3)c3ccccc23)cc1 was read as Tb PYK inh 1% and Sm TGR block -1%.
COc1ccc(C(=O)NC(=S)Nc2ccc(N3CCCC3)cc2)cc1 was read as LmPK inhibitor 2%, SARS PLpro yeast -1%, Tb PYK inh 0%, Sm TGR block -3% and RE007 growth inh -20%.
Screening O=C(N/N=C/c1ccc(N2CCOCC2)cc1)c1ccc(NS(=O)(=O)c2cccs2)cc1 returned LmPK inhibitor 1%, SARS PLpro yeast 0%, Tb PYK inh 10%, Sm TGR block 0% and RE007 growth inh -11%.
For Cc1ccc(CN(C)C(=O)c2cc(COc3ccc(F)cc3Cl)on2)o1 the results were NS1 inh -1%, LmPK inhibitor 3%, SARS PLpro yeast -3%, Tb PYK inh inconclusive, Sm TGR block 25µM* and RE007 growth inh -22%.
`COCCn1nnnc1C(c1cc2cccc(C)c2[nH]c1=O)N1CCN(c2ccccc2F)CC1` (stereo not drawn) gave NS1 inh -9%, LmPK inhibitor 5%, SARS PLpro yeast 3%, Tb PYK inh -25%, Sm TGR block 14µM* and RE007 growth inh -17%.
Screening O=C(CSc1nc(=O)[nH]c2c1CCCC2)Nc1ccccc1C(F)(F)F returned Tb PYK inh -5% and Sm TGR block 4%.
`CCCOc1ccc(N2C(=O)CC(SCC(N)C(=O)OCC)C2=O)cc1` (stereo not drawn) gave NS1 inh -7%, LmPK inhibitor -5%, SARS PLpro yeast -23%, Tb PYK inh -1%, Sm TGR block inconclusive and RE007 growth inh inconclusive.
For O=C(COC(=O)c1c2c(nc3ccccc13)/C(=C/c1ccco1)CC2)NC1CCCC1 the results were NS1 inh 23%, LmPK inhibitor -1%, SARS PLpro yeast 0%, Tb PYK inh -12%, Sm TGR block 5µM* and RE007 growth inh -11%.
Screening CCn1cc(C(=O)NC(=S)Nc2ccccc2Br)cn1 returned NS1 inh -2%, LmPK inhibitor -1%, SARS PLpro yeast 16%, Tb PYK inh 3%, Sm TGR block 79µM* and RE007 growth inh 4%.
For Cc1nnc(Sc2cc(NCCCO)c([N+](=O)[O-])c3nonc23)s1 the results were NS1 inh -7%, LmPK inhibitor 11%, SARS PLpro yeast 3%, Tb PYK inh 5%, Sm TGR block 0.32µM* and RE007 growth inh -10%.
Screening CN(C)S(=O)(=O)c1cccc(NC(=O)COC(=O)/C=C/c2ccc(Br)o2)c1 returned NS1 inh 0%, LmPK inhibitor -2%, SARS PLpro yeast 0%, Tb PYK inh -12%, Sm TGR block 7.1µM* and RE007 growth inh 5%.
`COc1ccccc1CNC(=O)C(=O)NCC(c1ccco1)S(=O)(=O)c1ccc(C)cc1` (stereo not drawn) gave Tb PYK inh -6% and Sm TGR block -26%.
N#CCCn1cc(C=C(C#N)C#N)c(-c2ccc(-c3ccccc3)cc2)n1 was read as NS1 inh 21%, LmPK inhibitor -6%, SARS PLpro yeast -24%, Tb PYK inh -10% and Sm TGR block 5µM*.
For CC(=O)Nc1nonc1-c1nnc(SCC(=O)Nc2cc(C)ccc2C)n1-c1ccccc1 the results were Tb PYK inh 1% and Sm TGR block -1%.
Screening O=C(N/N=C/c1cccnc1)/C(=C\c1cccs1)NC(=O)c1ccccc1 returned NS1 inh 6%, LmPK inhibitor -3%, SARS PLpro yeast -4%, Tb PYK inh -10%, Sm TGR block -10% and RE007 growth inh -17%.
Screening O=C(NC1CCC(O)CC1)c1ccc(-c2ccc(Cl)cc2)o1 (stereo not drawn) returned SARS PLpro yeast -1%, Tb PYK inh -9%, Sm TGR block -5% and RE007 growth inh 13%.
`COc1ccc(-c2cc(OC(=O)c3cccc(Cl)c3)c3c(C)oc(C)c3c(=O)c2)cc1` gave Tb PYK inh 0% and Sm TGR block 22µM*.
`O=C(CSc1nc2ccccc2n1Cc1cccc(Cl)c1)N1CCN(c2ccc(F)cc2)CC1` gave Tb PYK inh 3% and Sm TGR block 1%.
For Cc1ccc(S(=O)(=O)N[C@@H](Cc2ccccc2)C(=O)CCl)cc1 the results were NS1 inh -38%, LmPK inhibitor 2%, SARS PLpro yeast -65%, Tb PYK inh 5%, Sm TGR block 11µM* and RE007 growth inh -12%.
For CCN(CC)C(=O)CSc1nnc(-c2ccncc2)n1N the results were NS1 inh 4%, LmPK inhibitor 1%, SARS PLpro yeast 0%, Tb PYK inh 1%, Sm TGR block 0% and RE007 growth inh 8%.
For COc1ccc(-c2cc(C(F)F)n3ncc(C(=O)N4CCc5ccccc54)c3n2)cc1 the results were NS1 inh 6%, LmPK inhibitor -1%, SARS PLpro yeast 1%, Tb PYK inh -10%, Sm TGR block 11µM* and RE007 growth inh -1%.
Screening Cc1ccc2nc(-c3cccc(NC(=O)c4cccc5c(Cl)cccc45)c3)oc2c1 returned Tb PYK inh -3% and Sm TGR block 8%.
CCOC(=O)c1c(C)oc(NC(=O)CCl)c1C(=O)OCC was read as LmPK inhibitor 2%, SARS PLpro yeast inconclusive, Tb PYK inh 7%, Sm TGR block 14µM* and RE007 growth inh -2%.
For CCN1C(C(=O)c2ccccc2)=C(OC(=O)COc2ccc(OC)cc2)c2ccccc2S1(=O)=O the results were Tb PYK inh -5% and Sm TGR block 11µM*.
For COc1ccccc1CNC(=O)c1ccc(CSc2nc3ccncc3n2Cc2cccc(F)c2)cc1 the results were Tb PYK inh 0% and Sm TGR block -3%.
For O=C(NCc1ccccn1)c1nn(-c2ccccc2Cl)nc1CO the results were Tb PYK inh 1% and Sm TGR block 1%.
`COc1ccc(Br)cc1C(C[N+](=O)[O-])c1c(N)n(C)c(=O)n(C)c1=O` (stereo not drawn) gave NS1 inh -133%, LmPK inhibitor -1%, SARS PLpro yeast -22%, Tb PYK inh -4%, Sm TGR block -20% and RE007 growth inh 10µM*.
Screening Cc1cc(C)c(-c2n[nH]c3c2C(c2ccccc2F)N(Cc2ccco2)C3=O)c(O)c1 (stereo not drawn) returned Tb PYK inh -5% and Sm TGR block -3%.
For CC1(C)[C@@H]2CC[C@]1(C)CN(CCC[N+](C)(C)C)C2 the results were NS1 inh -3%.
O=C1c2ccccc2C(=O)c2c(NC(=O)c3ccc4c5c(ncnc35)-c3ccccc3C4=O)cccc21 was read as NS1 inh -3%.
Screening CCn1c(N2CCN(CC(=O)c3c(C)n(C)c4ccccc34)CC2)nc2c1c(=O)[nH]c(=O)n2C returned NS1 inh -12%, LmPK inhibitor 9%, SARS PLpro yeast -14%, Tb PYK inh -5%, Sm TGR block -3% and RE007 growth inh -9%.
Screening CC(=O)Nc1ccc(CN2CCc3c([nH]c4ccccc34)C2C(C)(C)C)cc1 (stereo not drawn) returned NS1 inh 8%, LmPK inhibitor -9%, SARS PLpro yeast 3%, Tb PYK inh 3%, Sm TGR block 50µM* and RE007 growth inh 7%.
COc1ccc(C(=O)CSc2nnc(-c3cc4ccccc4cc3O)n2Cc2ccco2)cc1 was read as NS1 inh 4%, LmPK inhibitor 3%, SARS PLpro yeast 0%, Tb PYK inh 2%, Sm TGR block inconclusive and RE007 growth inh 0%.
Screening O=C(Cn1c(=O)n(Cc2ccco2)c(=O)c2c3c(sc21)CCCCC3)Nc1ccccc1 returned NS1 inh inconclusive, LmPK inhibitor 2%, SARS PLpro yeast 0%, Tb PYK inh -8%, Sm TGR block 10µM* and RE007 growth inh 2%.
